Assay results: PubChem BioAssay
The source made the active and inactive calls.

Legend:
[1] = small molecules captured by biotinylated probe aFSTL3 – biochemical, small-molecule microarray, fluorescence 635/667, stem cell growth factor project, primary screen (AID 1064); conditions: higher = more signal;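 note: measures binding of the biotinylated anti-FSTL3 antibody to printed compounds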
[2] = binders from COS7 lysate, DM2A8 probe, primary screen, torsin A project, cell lysate, small-molecule microarray, fluorescence 635/667 (AID 1065); conditions: higher = more signal, COS7 lysate expressing mutant human TOR1A
[3] = small molecules captured by biotinylated probe aFGF2 – biochemical, small-molecule microarray, fluorescence 635/667, stem cell growth factor project, primary screen (AID 1067); conditions: higher = more signal;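 note: measures binding of biotinylated aFGF2 protein to printed compounds on slides; z-score merges feature fluorescence and signal-to-noise across triplicate slides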
[4] = small molecules captured by biotinylated probe aFGF10 – biochemical, small-molecule microarray, fluorescence 635/667, stem cell growth factor project, primary screen (AID 1071); conditions: higher = more signal;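 note: score merges 667 nm spot intensity and signal to noise from triplicate slides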
[5] = target: Neurogenic locus notch homolog protein 2 (Homo sapiens) (UniProt Q04721); experiment: small molecules binding Notch2 protein – biochemical, small-molecule microarray, 635 nm fluorescence, stem cell growth factors, primary screen (AID 1073); conditions: higher = more signal
[6] = target: Pro-neuregulin-1, membrane-bound isoform (Homo sapiens) (UniProt Q02297); experiment: small molecules binding neuregulin-1 protein – biochemical, small-molecule microarray, fluorescence 635/667, psychiatric disease protein project, primary screen (AID 1075); conditions: NRG1 binding, 635 nm fluorescence, higher = more signal;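 note: score combines 667 nm spot fluorescence with signal to noise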
[7] = system: Neuregulin-1 EGF-like domain; experiment: small molecules binding NRG1 EGF domain – biochemical, small-molecule microarray, 635 nm fluorescence, primary screen (AID 1081); conditions: higher = more signal;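 note: binding of the protein to compounds printed on small-molecule microarray slides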
[8] = FRG1 expression reporter modulators in myotubes – cell-based, C2C12 myotubes, firefly/Renilla luciferase, luminescence, FRG1 inhibition for FSHD, primary screen (AID 1084); conditions: FRG1 promoter luciferase, higher = more signal, called active from +8 up or from −8 down
[9] = small molecules captured by biotinylated probe aFST – biochemical, small-molecule microarray, fluorescence 635/667, stem cell growth factor project, primary screen (AID 1086); conditions: higher = more signal;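 note: score merges 667 nm fluorescence with signal-to-noise of each printed compound spot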
[10] = binders of probe aHhip on microarray, primary screen, stem cell growth factor project, biochemical, small-molecule microarray, fluorescence 635/667 (AID 1087); conditions: higher = more signal;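 note: score merges spot fluorescence at 667nm with spot signal to noise ratio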

Chain of Pro-neuregulin-1, membrane-bound isoform (Homo sapiens) (Q02297 whole entry, looked up, the tested form may be a part, canonical isoform): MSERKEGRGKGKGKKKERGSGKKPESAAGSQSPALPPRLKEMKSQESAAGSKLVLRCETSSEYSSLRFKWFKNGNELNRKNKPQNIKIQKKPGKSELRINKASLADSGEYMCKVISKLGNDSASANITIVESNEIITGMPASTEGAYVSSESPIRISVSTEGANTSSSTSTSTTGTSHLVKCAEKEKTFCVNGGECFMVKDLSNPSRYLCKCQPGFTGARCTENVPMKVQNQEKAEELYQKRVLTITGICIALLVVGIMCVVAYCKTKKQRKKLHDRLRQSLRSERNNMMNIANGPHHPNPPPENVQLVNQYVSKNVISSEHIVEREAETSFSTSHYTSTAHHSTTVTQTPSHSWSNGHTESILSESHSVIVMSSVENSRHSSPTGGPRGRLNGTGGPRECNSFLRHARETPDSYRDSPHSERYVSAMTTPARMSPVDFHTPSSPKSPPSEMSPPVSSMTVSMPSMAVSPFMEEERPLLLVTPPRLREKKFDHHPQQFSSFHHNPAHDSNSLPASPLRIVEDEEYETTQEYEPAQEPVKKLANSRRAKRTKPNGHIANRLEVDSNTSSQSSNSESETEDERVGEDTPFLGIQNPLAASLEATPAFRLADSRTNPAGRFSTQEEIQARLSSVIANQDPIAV
Chain of Neurogenic locus notch homolog protein 2 (Homo sapiens) (Q04721 whole entry, looked up, canonical isoform): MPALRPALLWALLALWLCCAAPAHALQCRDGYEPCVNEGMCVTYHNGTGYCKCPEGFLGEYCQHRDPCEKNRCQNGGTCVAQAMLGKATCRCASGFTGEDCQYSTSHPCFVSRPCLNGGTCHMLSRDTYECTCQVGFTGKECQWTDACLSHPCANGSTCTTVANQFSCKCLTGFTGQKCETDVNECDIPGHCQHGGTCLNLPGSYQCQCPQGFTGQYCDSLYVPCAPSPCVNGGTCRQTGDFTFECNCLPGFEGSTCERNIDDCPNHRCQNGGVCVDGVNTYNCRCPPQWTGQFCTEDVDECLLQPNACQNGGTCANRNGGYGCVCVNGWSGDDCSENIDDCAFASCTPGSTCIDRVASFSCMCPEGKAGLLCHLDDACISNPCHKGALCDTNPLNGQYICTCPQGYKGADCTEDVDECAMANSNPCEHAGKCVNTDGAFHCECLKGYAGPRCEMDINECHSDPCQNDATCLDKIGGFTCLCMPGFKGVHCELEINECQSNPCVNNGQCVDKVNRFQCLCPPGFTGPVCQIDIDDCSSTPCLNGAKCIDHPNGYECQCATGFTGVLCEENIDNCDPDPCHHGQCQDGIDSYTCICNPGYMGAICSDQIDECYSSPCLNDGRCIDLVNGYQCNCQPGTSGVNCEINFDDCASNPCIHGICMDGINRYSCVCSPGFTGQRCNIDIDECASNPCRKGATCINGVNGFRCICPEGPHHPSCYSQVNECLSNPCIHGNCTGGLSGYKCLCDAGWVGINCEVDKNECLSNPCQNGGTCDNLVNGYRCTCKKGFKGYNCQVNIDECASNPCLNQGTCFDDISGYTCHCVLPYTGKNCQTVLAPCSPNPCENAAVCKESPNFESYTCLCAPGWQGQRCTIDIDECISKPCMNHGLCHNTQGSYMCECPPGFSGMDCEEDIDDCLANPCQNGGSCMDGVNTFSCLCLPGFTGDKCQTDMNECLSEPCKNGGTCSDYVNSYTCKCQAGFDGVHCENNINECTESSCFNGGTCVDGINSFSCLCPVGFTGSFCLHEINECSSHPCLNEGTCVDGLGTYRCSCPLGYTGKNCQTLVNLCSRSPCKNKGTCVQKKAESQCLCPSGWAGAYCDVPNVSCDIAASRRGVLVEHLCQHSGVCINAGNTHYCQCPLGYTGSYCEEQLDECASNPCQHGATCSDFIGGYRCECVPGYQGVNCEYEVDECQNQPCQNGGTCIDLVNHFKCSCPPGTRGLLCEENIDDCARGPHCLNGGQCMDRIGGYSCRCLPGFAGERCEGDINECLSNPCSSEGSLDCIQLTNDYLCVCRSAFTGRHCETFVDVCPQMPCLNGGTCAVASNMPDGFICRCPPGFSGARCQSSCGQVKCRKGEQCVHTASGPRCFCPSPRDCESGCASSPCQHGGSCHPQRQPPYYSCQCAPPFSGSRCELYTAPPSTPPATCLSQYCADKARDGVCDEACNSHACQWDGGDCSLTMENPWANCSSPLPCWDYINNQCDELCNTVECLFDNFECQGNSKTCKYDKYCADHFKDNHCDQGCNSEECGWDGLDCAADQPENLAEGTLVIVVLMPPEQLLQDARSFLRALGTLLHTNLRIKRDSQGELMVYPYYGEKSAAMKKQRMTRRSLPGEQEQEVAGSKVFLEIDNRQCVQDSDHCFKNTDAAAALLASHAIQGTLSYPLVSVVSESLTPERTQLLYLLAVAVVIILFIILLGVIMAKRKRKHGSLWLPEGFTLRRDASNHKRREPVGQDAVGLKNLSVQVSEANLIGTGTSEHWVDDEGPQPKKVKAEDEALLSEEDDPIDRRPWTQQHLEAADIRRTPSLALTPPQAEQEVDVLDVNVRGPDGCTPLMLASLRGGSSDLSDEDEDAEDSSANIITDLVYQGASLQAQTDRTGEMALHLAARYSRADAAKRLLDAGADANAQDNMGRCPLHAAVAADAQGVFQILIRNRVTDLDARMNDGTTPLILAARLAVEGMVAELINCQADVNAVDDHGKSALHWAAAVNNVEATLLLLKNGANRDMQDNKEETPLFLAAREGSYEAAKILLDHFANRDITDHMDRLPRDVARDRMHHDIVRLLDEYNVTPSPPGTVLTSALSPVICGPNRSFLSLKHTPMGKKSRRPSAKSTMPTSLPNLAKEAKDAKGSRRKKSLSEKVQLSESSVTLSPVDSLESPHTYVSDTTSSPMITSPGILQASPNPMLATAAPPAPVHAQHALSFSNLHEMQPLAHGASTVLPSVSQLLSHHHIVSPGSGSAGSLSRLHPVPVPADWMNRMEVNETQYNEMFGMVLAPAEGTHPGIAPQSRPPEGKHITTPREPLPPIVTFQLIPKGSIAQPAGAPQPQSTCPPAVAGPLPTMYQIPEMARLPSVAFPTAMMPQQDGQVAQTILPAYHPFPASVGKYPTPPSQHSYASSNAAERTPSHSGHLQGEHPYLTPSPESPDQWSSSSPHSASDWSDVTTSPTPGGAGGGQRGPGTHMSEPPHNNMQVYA

Compound | composite z-score [1] | composite z-score [2] | composite z-score [3] | composite z-score [4] | composite z-score [5] | composite z-score [6] | composite z-score [7] | z-score [8] | composite z-score [9] | composite z-score [10]
COCCOC(=O)N1C(=O)[C@@]2(c3cc(C#CCNC(N)=O)ccc31)[C@H](C(=O)Nc1nc3ccccc3s1)[C@H]1C(=O)O[C@H](c3ccccc3)[C@H](c3ccccc3)N1[C@@H]2c1ccccc1OCCO | -0.35 | 0.578 | -0.0569 | 0.475 | 0.809 | 0.257 | 0.635 | 0.36 (inactive) | 0.71 | -0.102
O=C1C2C=CC(C(O)c3ccc([N+](=O)[O-])cc3)N(Nc3ccccc3F)C2C(=O)N1c1ccccc1 (stereo not given) | 0.484 | 0.173 | -0.0172 | 0.438 | 1.12 | 1.6 | 1.29 | -0.101 (inactive) | 0.883 | -0.163
CCCC=C(CCC)[C@@H](NC(=O)c1ccc(C(F)(F)F)cc1)c1ccc(C(F)(F)F)cc1 | 0.625 | 0.629 | 0.171 | 0.669 | 1.57 | 1.82 | 0.588 | -4.76 (inactive) | 1.04 | -0.0965
COCCCNC(=O)[C@@]1(CCS(=O)(=O)c2ccccc2)COC(c2ccc(OCCCO)cc2)=N1 | 1.79 | 1.68 | 0.0177 | 0.529 | 0.874 | 2.3 | 1.28 | -1.24 (inactive) | 1.1 | -0.0296
O=C1[C@H]2C=C(I)[C@H](C[C@@H]2OCCCCCCO)[C@@]12CO2 | -0.123 | 0.249 | -0.169 | 0.0956 | 1.01 | -0.715 | -0.175 | 0.622 (inactive) | -0.132 | -0.183
CN(C)CCCC[C@@H]1NC(=O)[C@@H]2C[C@H](C(=O)NCCCCCN)[C@H](c3cccc(OCCO)c3)N2C1=O | -0.439 | 1.75 | -0.121 | 0.549 | 0.549 | 1.09 | 1.35 | -1.02 (inactive) | 0.153 | 0.0722
CC(C)N1C(=O)c2ccccc2[C@@H](C(=O)NCC(F)(F)F)[C@@H]1c1ccc(CO)cc1 | 0.277 | -1.16 | -0.133 | -0.0347 | -1.07 | 0.156 | 1.21 | 0.0294 (inactive) | -0.0934 | -0.169
O=C1C[C@@](C(=O)O)(c2ccc([N+](=O)[O-])cc2)[C@@H](c2ccc(CO)cc2)N1C1CCCCC1 | -0.0207 | 0.748 | 0.137 | 0.687 | 1.46 | 1.63 | 1.21 | -0.118 (inactive) | 0.905 | -0.0645
C=CCNC(=O)[C@H]1[C@@H]2C(=O)O[C@@H](c3ccccc3)[C@@H](c3ccccc3)N2[C@@H](c2ccccc2OCCO)[C@]12C(=O)N(C(=O)OCCOC)c1ccc(C#Cc3ccc(OC)cc3)cc12 | 0.0122 | 0.633 | 0.0074 | 0.668 | 0.615 | 1.33 | 1.21 | 1.34 (inactive) | 0.101 | -0.0645
C=C(COC)/C(=C/C[C@H](OC(C)=O)c1ccccc1OCCO)c1cc(C(=O)OC)ccc1OC | -0.398 | 0.275 | -0.0948 | 1.05 | -0.738 | 0.727 | 1.28 | 0.181 (inactive) | 0.318 | -0.0003
COCCOC(=O)N1C(=O)[C@@]2(c3cc(C#CCC(C(=O)OC)C(=O)OC)ccc31)[C@H](C(N)=O)[C@H]1C(=O)O[C@H](c3ccccc3)[C@H](c3ccccc3)N1[C@@H]2c1ccc(O)cc1 | -0.291 | 0.79 | 0.015 | 1.2 | 1.57 | 1.6 | 1.23 | 3.78 (inactive) | 0.838 | 0.0768
CN(C)CCCNC(=O)[C@@]1(Cc2ccccc2I)c2ccccc2C(=O)N(C2CCCCC2)[C@H]1c1ccc(CO)cc1 | 1.13 | 1.02 | 0.0676 | 0.293 | 1.24 | 0.418 | 1.26 | -3.32 (inactive) | 0.68 | 0.214
O=C1c2ccccc2[C@@]2(Cc3ccccc3N(Cc3ccccc3)C2=O)[C@H](c2ccc(CO)cc2)N1Cc1ccccc1Cl | 0.209 | -0.337 | -0.0934 | -0.127 | -1.04 | -0.579 | -1.13 | 1.13 (inactive) | -0.164 | -0.0541
C=C(COC)C(=O)CC[C@@H](OC(=O)c1ccccc1-c1ccccc1C(=O)O)c1ccc(OCCO)cc1 | -0.209 | 0.487 | -0.132 | -0.252 | -0.638 | -0.335 | 0.685 | 2.6 (inactive) | -0.0463 | -0.0994
CC(C)OC(=O)CC(=O)CC(O)c1cccc([N+](=O)[O-])c1 (stereo not given) | 0.62 | 1.22 | -0.0028 | 0.376 | 0.546 | 0.334 | 0.947 | -1 (inactive) | 0.815 | -0.305
COCCCNC(=O)[C@@H]1c2ccccc2C(=O)N(Cc2ccc(OC(F)(F)F)cc2)[C@H]1c1ccc(CO)cc1 | -0.388 | 0.0383 | 0.015 | 0.235 | 0.329 | 0.244 | 0.617 | -0.228 (inactive) | 0.541 | 1.03

Compound | composite z-score [1] | composite z-score [2] | composite z-score [3] | composite z-score [4] | composite z-score [5] | composite z-score [6] | composite z-score [7] | z-score [8] | composite z-score [9] | composite z-score [10]
O=C(NC1CC1)[C@@H]1c2ccccc2C(=O)N(Cc2ccc(OC(F)(F)F)cc2)[C@H]1c1ccc(CO)cc1 | 0.0273 | 0.314 | -0.0418 | -0.0789 | 0.354 | 1.38 | 0.793 | -0.859 (inactive) | 0.0427 | -0.0994
CC(C)c1nc2cc(Br)ccc2c(=O)o1 | -0.404 | 0.109 | 0.0013 | 0.58 | 1.39 | 1.21 | 0.565 | 0.604 (inactive) | 0.689 | -0.146
NC(=O)N1C(=O)C2C(C1=O)C1C=C(CCCO)C2C(c2ccc(CN3CCCC3)cc2)N1Cc1sc2ccccc2c1Cl (stereo not given) | -0.161 | 0.224 | -0.0867 | 0.0718 | 0.0517 | 0.0965 | 0.834 | -0.824 (inactive) | -0.835 | -0.323
COC(=O)C(CC#Cc1ccc2c(c1)[C@]1(C(=O)N2)[C@H](c2ccccc2OCCO)N2[C@H](c3ccccc3)[C@H](c3ccccc3)OC(=O)[C@H]2[C@@H]1C(=O)N1CCc2cc(OC)c(OC)cc2C1)C(=O)OC | -0.152 | 0.179 | -0.0087 | 0.382 | 1.15 | 0.834 | 1.3 | -1.14 (inactive) | 0.383 | -0.374
COC(=O)[C@@]1(Cc2ccccc2)[C@H]2c3cc(C(=O)N(C)C)n(Cc4ccc(S(C)(=O)=O)cc4)c3C[C@H]2CN1C(=O)c1ccccc1 | 0.442 | 0.198 | 0.431 | 0.443 | 1.48 | 2.03 | 1.22 | 2.39 (inactive) | 0.744 | -0.118
CCCCCCc1nc(Cc2cc(OC)c(OC)c(OC)c2)cc2c1[Si](C(C)C)(C(C)C)O[C@H]2c1ccccc1 | -0.557 | 0.251 | -0.0599 | 0.0804 | 0.191 | -0.0387 | -0.712 | -0.361 (inactive) | 0.0506 | 0.0677
C=CCOC(=O)[C@H]1[C@@H]2C(=O)O[C@@H](c3ccccc3)[C@@H](c3ccccc3)N2[C@@H](c2ccc(OCCOC(=O)[C@@H]3C[C@@H]4C(=O)N[C@@H](CCCCNC(C)=O)C(=O)N4[C@@H]3c3cccc(OCCO)c3)cc2)[C@]12C(=O)Nc1ccccc12 | 0.125 | 1.67 | -0.024 | 0.489 | 0.717 | 1.19 | 1.3 | 1.26 (inactive) | 0.324 | -0.0994
COc1ccc([Si](C)(C)[C@@H]2[C@@H](CC(=O)N(CCO)Cc3ccccc3)O[C@]3(C(=O)N(Cc4ccc(I)cc4)c4ccccc43)[C@H]2C)cc1 | 0.44 | 1.2 | -0.0403 | 0.0554 | 0.512 | 0.136 | 0.83 | -2.04 (inactive) | 0.621 | 1
COc1ccc(C(O)C2C=CC3C(=O)NC(=O)C3N2Nc2ccc(Cl)cc2Cl)c2ccccc12 (stereo not given) | 0.877 | 0.433 | -0.106 | 0.273 | 1.02 | 0.999 | 1.04 | -0.0308 (inactive) | 0.951 | -0.216
COCCn1c(C(=O)N(C)C)cc2c1C[C@H]1CN(C(=O)c3ccccc3)[C@@](Cc3ccc(OC)cc3)(C(=O)OC)[C@@H]21 | 0.609 | -0.478 | -0.19 | 0.34 | 1.64 | 1.54 | 1.27 | 1.54 (inactive) | 1.32 | 0.0053
COC(=O)[C@@]1(Cc2ccc(F)cc2)[C@H]2c3cc(C(=O)N4CCCC4)n(Cc4ccccn4)c3C[C@H]2CN1C(=O)c1ccccc1 | 0.116 | -0.89 | 0.272 | 1.22 | 1.71 | 1.29 | 1.4 | 0.755 (inactive) | 0.987 | 0.685
C=C(CCCC)/C(=C/C[C@H](OC(=O)c1ccncc1)c1ccc(OCCO)cc1)c1cnc2ccccc2c1 | 0.102 | 1.23 | -0.121 | 0.322 | 1.12 | 1.33 | 1.23 | -0.791 (inactive) | 0.402 | -0.124
CC(C)C(CO)N1C(=O)[C@@H]2C3C(=O)OCCC/C=C\[C@H]3OC23C=CCN(Cc2ccccc2)C(=O)[C@@H]13 (stereo not given in full) | 0.598 | -0.217 | -0.0744 | 0.648 | -0.376 | 1.43 | 1.58 | 0.597 (inactive) | -0.406 | -0.134
CC(=O)NCCCC[C@@H]1NC(=O)[C@H]2C[C@@H](C(=O)NCCCCCCNC(=O)CS)[C@@H](c3cccc(OCCO)c3)N2C1=O | 0.419 | 0.611 | 0.0252 | 0.492 | -0.681 | 0.465 | 1.42 | 0.799 (inactive) | -0.0535 | -0.0618
C[C@@H]1ON(c2ccc(I)cc2)[C@H](c2cccc(NC(=O)OCC3c4ccccc4-c4ccccc43)c2)[C@H]1C(=O)N1C(=O)OC[C@H]1Cc1ccccc1 | -0.162 | 0.382 | -0.132 | 0.15 | 0.524 | 0.608 | 0.0222 | 0.108 (inactive) | 0.0393 | 0.132
O=C1NC(=O)C2C1C=CC(C(O)c1ccc([N+](=O)[O-])cc1)N2Nc1ccccn1 (stereo not given) | 0.0895 | -0.0755 | -0.0442 | 0.0525 | 0.864 | 0.441 | 0.554 | 0.484 (inactive) | -0.16 | -0.0074
